Among all 53,000 sequences or so, about 3,700 (7%) were called active. This is one part of a sample in which actives are shown more often than they occur. Unmarked numbers belong to inactive results.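 The calls were made as follows: active = gene knockdowns whose robust z-score for IL-1 alpha signal is at least 2 or at most -2, so actives lie on both sides; inactive = the rest.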

The assay is described as follows: Components of the Cytosolic LPS Sensing Pathway: Gene Identification via Genome-wide siRNA Screen.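 Also: robust z of the log signal after scaling to non-targeting control siRNA wells of the plate.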 The conditions noted are these: RAW264.7 macrophages, IL-1a HTRF, actives lie on both sides, screened at 100 nM (by protocol), cells primed 5 h with Pam3CSK4 first. In short, it runs like this:
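Cells (RAW264.7, 1×10^4 per well) were transfected with siRNA at 100 nM and cultured 48h at 37 degrees C. Pam3CSK4 was added for 5 hours; LipidA transfection followed for 24 hour. IL-1a was then measured by HTRF.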
On the technique in general: In TR-FRET formats the signal depends on donor and acceptor labels being close together.
CCCUGUAGAAAUUCAAGCCTT against Lyrm4: the z-score is 0.38.

For GCAACAAUAUUGCUCUAGATT against Galntl6, the z-score is -0.452.

On to CCAAUCUCCUGUUGUUAAATT against Mlf1, for which the z-score is 0.557.

On to GGUACUUUUACUCCCGAAGTT against Lgals3bp, for which the z-score is -2.05 (active).

GCAAGAUGAGAAGGAUUUUTT against Zfp691: the z-score was 0.591.

Consider GGACAUCGGAUUCUACACCTT against Psg19, for which the z-score was 0.531.

Regarding CCAGUGUAGAGCACAAAUCTT against Ahr, the z-score was 2.51 (active).

CCAGUUUUCGACACAAUUCTT against Cma1: the z-score was 0.645.

Consider GAGCCAAAUCAGGAACAGCTT against Trim29, for which the z-score was 1.4.

Take GGAUUUUGUUUCAGGUGGATT against Itgb8: the z-score is 1.78.

As for GGAAGUCUAUGGUUUUUAGTT against Csnk2b, the z-score was 2.97 (active).

With GCACUACCAAGGCGAUAACTT against Tspan18, the z-score was -0.624.

As for CGGUUUACAUUCCUGACUUTT against Plekho2, the z-score is 1.42.

As to GCAGGUUUAACAACUUACUTT against Dmgdh, the z-score is 3.07 (active).

As to GGAGGAAGACAUUGUGUGUTT against Tnfrsf11b, the z-score is -0.309.

As to GCAUUAUGGAAAGUUGGAGTT against Gabra4, the z-score was 0.915.

Regarding GGGCUAAGUACCAAACUCATT against Ly6e, the z-score is -1.71.

Consider CGCUAUGAAACCUCACUAATT against E2f1, for which the z-score is -0.598.

As to “CCAUUUAAUCCAUAUUUCCTT against Gnao1”, the z-score was -2.05 (active).

Turning to CCUACUCCACGGGUAUUUUTT against 1700065D16Rik, the z-score was -0.331.

For the sequence GGAAAAAGAACACCUUUUATT against Ints6l, the z-score is -0.74.

CCAACUGUGAUCAGUGAGCTT against Shank3: the z-score is -0.387.

Take CCUGUAACCUUGCUUAAUGTT against Hoxc6: the z-score is 0.0208.

For CCACUUCCAUAGAGAUUUUTT against Tmx3, the z-score was 2.93 (active).

On to GGAAUAUGUUUAGCAUCUGTT against Mfsd5, for which the z-score is -0.437.

With GGAGAUGAAGCUCUGGAUATT against Spock2, the z-score was 0.132.

Consider GCUCAACCUAACUUUGUGGTT against Ccdc3, for which the z-score was 0.421.

GCAGUUAUGUUAUAGCUGCTT against Ctu2: the z-score is 0.0152.

In the case of GCGUGGUGUAUUUGAAUCATT against Ch25h, the z-score was 2.31 (active).

For GGUCAUGUUUCUCUCCCAATT against Veph1, the z-score was -2.11 (active).

For GGAGCUUCAUCUUUCAAGATT against Uqcrc2, the z-score is -0.0657.

Take CCUGGAACUUGUUGGAAGCTT against Igsf3: the z-score is 0.799.

In the case of UACCAGAAGUACCUGUCCCTT against Lbx1, the z-score was 3.33 (active).

As to CCGAUAAUAUCAAUGGAAATT against Med24, the z-score was 0.744.

In the case of CCUCAACCGGCAGUUCUUGTT against Uba2, the z-score is -0.574.

In the case of GGUGCUUUGUUAUCCAUAATT against Tnfrsf26, the z-score is -2.72 (active).

With GGGAGAGUGGAUCAUCAAUTT against P2ry10, the z-score was -0.0942.

Turning to GGACCUUUAAAGCUAAGCUTT against Ccn5, the z-score was -1.4.

In the case of GGCCUGGUGCUACUUCUCATT against Fam160a2, the z-score is -0.0704.

In the case of GCCCUAUCUACGAUGAAAATT against Scamp2, the z-score was -0.197.

With GGAGCAGUUACAGGAAAUCTT against Cdr2, the z-score was -2.11 (active).

In the case of CCUUUGUAACUGGAAUUCUTT against Olfr197, the z-score was 1.74.

GGAGUUUGAUCAGAUCCUATT against Asf1b: the z-score was 1.74.

Regarding GGCUUUUGAUGAGGUAAAATT against Plekho2, the z-score is -1.12.

Consider GGUCAGGUUGCCAAGAAGGTT against Sbds, for which the z-score was 1.59.

As for GCCUCACUCAGCAAAAGGATT against Ttc9c, the z-score was -2.09 (active).

Regarding CCUGAUACUAACAAGGAAATT against Afmid, the z-score is -0.625.

In the case of GCUAACUUACCCAAAGAAATT against Tnfaip3, the z-score is 1.41.

For the sequence GGAUCAAUUGGCACUAGACTT against Zfp787, the z-score is -1.31.

For GGAGAAACUGAAACAAGCUTT against Gpc4, the z-score is 0.403.

As for GCAUGUUUACCUCAAAGUGTT against Cd209e, the z-score was 0.843.

On to GCUGAAGUCUCUUCAAUGCTT against Trappc6b, for which the z-score was -0.71.

Regarding GGAGCACAGAAAACACAAGTT against Ncan, the z-score was 3.41 (active).

On to GGGAGAGAUGUCAUUGCACTT against Eif4a3, for which the z-score was -1.9.

Turning to GCCUGUUCGGGAAUCUUACTT against Olfr297, the z-score is 2.42 (active).

In the case of GGCAAGGAUUUUUCUACCUTT against Tslp, the z-score was -0.555.

As for CCCGAAUUGACAACAUCGUTT against Olfr855, the z-score was 0.566.

On to GCCACUCUUAGUGCUAACUTT against Tctn3, for which the z-score was -1.25.

Turning to GGUUUAUGGGACAGUUUUUTT against Plk2, the z-score is 5.58 (active).

For GGAGAGGAAUCAAGUGGUGTT against Lig1, the z-score was -1.04.

Regarding GGCUUCUUAUUGAUGUUGGTT against Asb13, the z-score was -0.166.

Consider GCCCAUUAAUGGGAUAUAATT against Ccdc134, for which the z-score was 0.148.

Turning to GCUGCCUAUGGCUUCUUCCTT against Tmem160, the z-score was -1.37.

For the sequence GGCAAGGUCAAGGACACCATT against Tcp11, the z-score is -0.77.

On to GCACUAGCAGACUAGGUGATT against Zbtb26, for which the z-score was -2.07 (active).

For the sequence CCCAAGCCUACCUUACGAGTT against Hipk2, the z-score is -1.67.

Take GGAUUUGUACACACUUCAATT against Tcim: the z-score is 1.48.

For CCCGAGAUGUAUCAUCUAATT against Krcc1, the z-score was -0.31.

In the case of CCCAACAAUGCUGCACAUGTT against H1f8, the z-score was 0.157.

In the case of GCAUUCAAUCUGCAGAGGGTT against Olfr888, the z-score was -2.48 (active).

Take GGGAUCCCUUCUGGAAAAGTT against Dmrtc2: the z-score is 0.581.

Regarding GGUGCAAUCAGCUUUCCACTT against Olfr1336, the z-score is 2.26 (active).

With CCUAUAUGACAAAAGACAGTT against Glra2, the z-score is -0.168.

With GCUACAUCGCUCUUAUAGCTT against Foxl1, the z-score was 0.0236.

On to GCUAAGUCGGAGCAGUUUUTT against Clba1, for which the z-score was 2.07 (active).

As to CGAGUUUGUAAUGAUGCUATT against Cabp4, the z-score was 2.51 (active).

Take CCACUUGUAGACUUGAUUUTT against Jag1: the z-score was 0.618.

In the case of CCACGACGUACAUCCAUAATT against Tmem181a, the z-score is -1.02.

As for GGUGUACCUUGGGACUUACTT against Prpf18, the z-score was -2.84 (active).

On to “CAACUCUCUUGCUCAGACATT against Olfr814”, for which the z-score is -0.268.

On to GCAAUGCGACGUGCUCUAUTT against Trim67, for which the z-score is 0.136.

As for GGUCAUCCCAUCUUACAAATT against 4933431E20Rik, the z-score is 0.649.

Regarding GGAGUUCCUCAAGAAUUUUTT against Arpc4, the z-score was -1.39.

For GGAAGGACAACACUGCACCTT against Cd40, the z-score is 2.44 (active).

GGUAGAGCUGCACUUUGGATT against Hddc3: the z-score was -1.43.

In the case of GCGGCAACAUUCAAAGUGGTT against Itgb2l, the z-score was -1.94.

As to GGCCAACCUACUUUUCUGGTT against Mgll, the z-score was -1.18.

In the case of GGUCACCACACGAUCUACATT against Slc4a4, the z-score was 3.14 (active).

As to GCAACACCUUAUGUUUCAUTT against Cab39, the z-score was 1.68.

Regarding GGACUGUGAGGCCUAUGAATT against Cd72, the z-score is -0.1.

For GGCAGAGCUCAAAAAGAAATT against Ankrd1, the z-score was -1.94.

In the case of GGUCAUGGUUAUUUUGUUATT against Plekhg2, the z-score was 0.929.

For GCCCUUAGAGAGAAUUUAUTT against Lmo2, the z-score was 0.63.

For the sequence GGCAGUUUCUUCUUCCAAATT against H1f1, the z-score was 2.89 (active).

As for CCACAUACAUUUCACAGGGTT against Kdf1, the z-score is -0.806.

For the sequence GGACUUUCUCUAGGAUCCATT against Slamf8, the z-score was -0.705.

On to GCGCAGUCAGACCAUAUAUTT against Fbxl5, for which the z-score is -0.874.

For GGCUGAAUCGGCAUUUCCATT against Klhdc3, the z-score was -0.184.

On to GGCCCAACACCUUUAUCAUTT against Akt1, for which the z-score is 2.77 (active).

Regarding GGAGCUAAGUGAUUUUAGATT against Mtf1, the z-score was 0.403.

As to GAGUGUCCGAUAGACCGUUTT against Rbm4, the z-score is -0.429.

Regarding GGGCUCUACAGUUUUUAAUTT against Atp5g3, the z-score is 1.31.

In the case of GGCCGUUUCCUACCUCAUGTT against Cckbr, the z-score is -1.09.

Turning to GCACUGUUCGUUUUUGUUUTT against Astn1, the z-score is 0.275.

On to CCUGGCAGUAAAAGAUUGCTT against Ndst3, for which the z-score is 0.836.

In the case of CCCAAUUAAUGAUCACCCATT against Tlcd2, the z-score is -3.04 (active).

Consider CGCAGUGGACUCAUCUUGATT against Sestd1, for which the z-score was -0.65.

GGAAGACGGCAACUAUCCATT against Cyp2c50: the z-score was 1.23.

The values above are taken from PubChem BioAssay AID1508600 (Functional Genomics Laboratory (NCATS/FGL), 2020).
